# Rows were chosen to be rich in hits. Some 2.3% of all compounds tested hit in one or more screens of this group.
# ATXN2 expr inh: inhibitors of ATXN2 expression | HEK-293 ATXN2-luciferase reporter, luminescence, 24 h | Potency, µM (highest dose often 57 µM), most hits filed as inhibitors | 0.72% of 360,000 active | AID 1745845; further: nearly all actives have a fitted effect of over 55% in size
#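 qHTS (up to 57 uM final) was run with 24 h compound exposure of reporter cells at 37 °C. Each well was multiplexed: SteadyGlo luminescence measured ATXN2-luciferase expression after a fluorogenic Gly-Phe-AFC viability readout (25 uM final).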
# TGFb inhibitor: blocks TGF-b signaling; AID 588855; 1.2% of 410,000 active; HepG2 CAGA-GFP TGF-b/SMAD3 reporter, GFP fluorescence, 18 h; TGF-beta stimulated, 500 pg/mL final; Potency, µM (series often up to 46.1 µM), most hits filed as inhibitors; further: nearly all actives have a fitted effect of over 65% in size
#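 Read-out: total well GFP (ex488/em500-530) summed from mean per-cell fluorescence. Cells: HEPG2 CAGA-GFP, 1% FBS DMEM, 18 h at 37 degrees C with 500 pg/mL final TGF-beta. Unstimulated wells served as the full-inhibition control; stimulated DMSO wells = 0%.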
# ATXN viability: cell viability loss in ATXN counter-screen; Potency, µM (titrated, usually from 56.7 µM), usual class: cytotoxic; 0.49% of 400,000 active; AID 651635; S2 cells (HEK-293 line with an ATXN2-luciferase reporter) viability, CellTiter-Fluor protease fluorescence, 24 h; further: nearly all actives have a fitted effect of over 40% in size
# HepG2 tox: kills HepG2 cells in TGF-b inhibitor counter-screen; Potency, µM (titrated, usually from 46.1 µM), most hits filed as cytotoxic; AID 588856; HepG2 CAGA-GFP viability, ATP luminescence, 18 h; 0.76% of 410,000 active
#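 HepG2 CAGA-GFP cells (1000/well, DMEM with 1% FBS) received compound, then TGF-beta at 500 pg/mL final, and were incubated 18 hours at 37 degrees C. Viability was read by CellTiter-Glo luminescence. Media-only wells were set as complete cell-killing and DMSO as no toxicity.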
# A number is an active result; 0 = inactive; ? = inconclusive; - = no result shown; ! = a repeat was not active. The call rests on the fitted dose curve; in most records, active means well fitted curve in the direction sought with a large enough effect; inconclusive means small, poorly fitted or top-dose-only effect, or another doubt; inactive means no such curve, though single readings can be large; an effect the other way counts as inactive or inconclusive.
SMILES,ATXN2 expr inh,TGFb inhibitor,ATXN viability,HepG2 tox
O=C(CCc1nc2ccccc2c(=O)[nH]1)NCCN1C(=O)S/C(=C\c2ccc(OC(F)F)cc2)C1=O,0,0,0,10µM
c1ccc(Cc2nnc3sc(-c4ccccn4)nn23)cc1,0,0,0,0
O=C(c1ccccc1F)N1N=C(C(F)(F)F)CC1(O)c1ccccc1 (centres undefined),-,0,?,0
CC(C)c1onc(-c2c(Cl)cccc2Cl)c1COc1ccc(C=Cc2cccc(C(=O)O)c2)c(Cl)c1,0,-,-,-
CCCCc1ccc(CC(=O)NO)cc1,-,0,-,0
COc1cc(-c2noc(C)c2C#Cc2ccc(N)cc2)cc(OC)c1OC,0,10µM,?,0
CC(C)CCCCCCNC(=S)Nc1ccc(S(=O)(=O)N2CCOCC2)cc1,?,20µM,?,0
CN(C)CCNc1nc2sc3c(c2c(=O)n1-c1ccccc1)CCCCC3,0,0,0,14µM
CSc1ccc2c(c1)C(N1CCN(C)CC1)Cc1ccc(F)cc1S2 (centres undefined),-,?,0,0
C=C1C=C(C(F)(F)F)n2ncc(C(=O)NCc3ccc(F)cc3)c2N1,-,0,-,0
c1ccc(-c2nc(SCC3CCCCO3)n[nH]2)cc1 (centres undefined),-,0,-,0
CCOc1ccc(CN(CCc2ccc3c(c2)OCO3)Cc2cc(OC)c(OC)cc2OC)cc1,-,11µM,-,0
NC(=O)CC(NC(=O)Cc1cccc2ccccc12)c1ccc(NC2CC3CCC2C3)c([N+](=O)[O-])c1 (centres undefined),?,?,?,3.5µM
[O-][N+](=NC1C=Cc2ccccc21)C1C=Cc2ccccc21 (centres undefined),-,0,-,0
Oc1cc(NCc2ccc(Cl)cc2)cc2cccnc12,0,0,0,0
COc1ccc(/C=C/c2ccccc2)cc1C1C2C=CCCC2(C)C(=O)N1Cc1ccccc1 (centres undefined),-,0,-,0
CN1N=C(N)c2cn([C@@H]3O[C@H](COP(=O)(O)O)[C@@H](O)[C@@H]3O)c3ncnc1c23,0,-,-,-
CCC1(C2CCN(C(=O)c3cc4ccccc4o3)CC2)NC(=O)N(CCc2scnc2C)C1=O (centres undefined),-,-,0,-
COc1ccc(S(=O)(=O)N2CCC(O)(c3ccc(Cl)cc3)CC2)cc1,0,?,0,0
O=C(c1cc(COc2cccc3cnccc23)on1)N1CCC(c2ccccc2Cl)C1 (centres undefined),-,20µM,?,0
Cc1ccc(-n2nnnc2CNC(=O)c2ccc([N+](=O)[O-])o2)cc1C,0,?,?,0
Cc1ccc(S(=O)(=O)NCC(=O)N(CC(=O)NCc2ccco2)Cc2ccccc2)cc1,0,0,0,16µM
CN(C(=O)CO)c1c(I)c(C(=O)NCC(O)CO)c(I)c(C(=O)NCC(O)CO)c1I (centres undefined),-,-,0,-
CN(C)c1ccc(/C=C/c2sc3ccccc3[n+]2CCCCI)cc1,-,?,-,0
Cc1cc(N2CCOCC2)nc(SCc2c(Cl)cccc2Cl)n1,0,11.2µM,0,0
SMILES,ATXN2 expr inh,TGFb inhibitor,ATXN viability,HepG2 tox
O=C(O)c1ccc(Nc2nc(-c3ccccc3)nc3ccccc23)cc1,-,0,?,0
CCOc1cc(C(Nc2cc(C)ccn2)c2ccc3cccnc3c2O)ccc1OC (centres undefined),-,0.794µM,-,0
Cc1cc(C)c(NC(=O)Cc2ccc(-n3c(C)nc4cccnc43)cc2)c(C)c1,-,13µM,-,0
COc1ccccc1-c1cc2c(c(OC)c1)OCCN(CCC(C)c1ccc(C)o1)C2 (centres undefined),-,-,0,-
CN(C)CCCNc1cc(O)c2ncccc2c1,20µM,?,?,7.08µM
COc1cc(C(=O)NC2CCN(C)CC2)ccc1Nc1ncc2c(n1)N(C1CCCC1)CCC(=O)N2C(C)C,6.1µM!,0,28µM,0
CN(C)S(=O)(=O)c1cccc(NC(=O)CSc2cccc3cccnc23)c1,?,?,-,16µM
O=C(O)CCC(=O)N1CCN(S(=O)(=O)c2ccc3ccccc3c2)CC1,0,0,0,0
C/C(=N\NC(N)=S)c1ccccc1,0,0,0,0
Cn1cc(C2=C(c3cn(CCCSC(=N)N)c4ccccc34)C(=O)NC2=O)c2ccccc21,-,0.708µM,-,2µM
CC[C@]12c3[nH]c4ccc(Cl)cc4c3CCN1C(=O)[C@@H](CC(=O)NCc1ccc(OC)c(OC)c1)C[C@@H]2C(=O)N1CCN(C(=O)C2CC2)CC1,0,0,0,0
O=C(CN(Cc1ccccc1)C(=O)CCl)c1cccc(Br)c1,22µM,?,25µM,0
Fc1ccc(-[n+]2nc(Nc3ccccc3)sc2-c2c(Cl)cccc2Cl)cc1,?,?,-,11µM
CCNc1nc(NCC)nc(-n2cc(C(=O)c3cc(Cl)ccc3O)cn2)n1,-,0,-,0
C[C@@H]1CC(=O)NN=C1c1ccc(NN=C(C#N)C#N)cc1,27µM!,-,25µM,-
CC1CCC/C=C/C(=O)c2c(O)cc(O)cc2CC(=O)O1 (centres undefined),10µM,7.1µM,11µM,0

# Screening results: PubChem BioAssay, National Center for Advancing Translational Sciences (NCATS)
